Assay outcomes from PubChem BioAssay.
In the library only some 3.2% were active in any assay of this set; here they are far more common.
ANO1 activ – activates or potentiates the mouse TMEM16A chloride channel; B-score at 10 µM; HEK293 TMEM16A/YFP-H148Q/I152L, iodide quench fluorescence; stronger effect = lower value; 0.3% of 340,000 active;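 active means fluorescence-ratio B-score plate-corrected deviation score at least 3 library SD below zero, with starting fluorescence score within 5 deviations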;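 further: channel opened by trigger with iodide after compound preincubation; score built on the fluorescence ratio of max minus min over baseline; more negative score means more quench and so TMEM16A activation or potentiation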
TMEM16A inh – inhibitors of mouse TMEM16A calcium-activated chloride channel; normalized B-score (activity score, 25-100; higher = stronger inhibition) at 10 µM; HEK293 TMEM16A/YFP iodide influx fluorescence, ionomycin; 1.2% of 310,000 active;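 active means ratio plate-corrected score three or more library SD toward inhibition, starting fluorescence score within five deviations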;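 further: score derived from kinetic fluorescence span divided by baseline fluorescence per well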
CHT allo act – allosterically activates the human high affinity choline transporter; CHT-expressing cells, membrane potential dye, choline EC20; stronger effect = higher value; LV-AA mutant CHT in HEK293 cells; 0.49% of 310,000 active; B-score at 10 µM; Q9GZV3;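 active means initial fluorescence not abnormally high and integrated response B-score, plate-corrected, over 3 SD above library mean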
Kir21 inh – blocks the mouse Kir2.1 inward-rectifier potassium channel; HEK293-Kir2.1, FluxOR thallium flux fluorescence; stronger effect = lower value; B-score at 10 µM; 0.85% of 310,000 active;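 active means fluorescence ratio B-score at or below minus 3 SD of library scores, with starting-brightness B-score within 2 SD, cut at about -4.2 in these data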;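 further: channel flux triggered by added potassium and thallium sulfate stimulus; B-score of peak minus minimum fluorescence over baseline after thallium stimulus; more negative B-score means stronger Kir2.1 block with less thallium influx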
CHT inh – inhibitors of human choline transporter CHT; Q9GZV3; CHT-expressing cells, membrane potential dye, choline response; stronger effect = lower value; B-score at 10 µM; 0.86% of 310,000 active; AID 488975;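 active means B-score over 3 SD under the library average, and starting fluorescence ratio not unusually high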;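 further: choline stimulus applied at its EC90 after an EC20 pre-addition; B-score computed on integrated fluorescence ratio after choline addition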
Rce1 inhib – inhibitors of yeast Ras-converting enzyme | Q03530 | yeast membranes, quenched prenylated peptide cleavage fluorescence | calls only | 0.27% of 290,000 active | AID 2563;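 active means fall in fluorescence gain of 50% or more versus controls, with final raw signal at or below 3038400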
Target sequence (Q03530 whole entry, looked up): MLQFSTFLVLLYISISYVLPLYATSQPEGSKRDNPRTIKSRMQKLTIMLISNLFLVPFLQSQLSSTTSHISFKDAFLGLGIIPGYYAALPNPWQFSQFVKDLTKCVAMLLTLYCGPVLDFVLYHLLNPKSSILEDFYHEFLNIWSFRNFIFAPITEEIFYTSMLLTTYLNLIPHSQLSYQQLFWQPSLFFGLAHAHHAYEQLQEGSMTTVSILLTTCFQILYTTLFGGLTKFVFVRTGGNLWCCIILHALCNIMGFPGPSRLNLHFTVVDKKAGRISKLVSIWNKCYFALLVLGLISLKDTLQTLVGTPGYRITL
CHT activ conf – confirmation of human choline transporter (CHT) activators | AID 504833 | shares compounds with CHT allo act | CHT-expressing cells, membrane potential dye fluorescence (FDSS); % of choline EC20–EC90 response window; HEK293 expressing CHT LV-AA mutant; choline added at its EC20 | 91% of 2,500 active | activation, % at 10 µM;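 active means primary screen active, with duplicate mean activation above negative control mean plus 3 SD, cut at about 11% in these data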
HEK293 MP dye – CHT activator counter-screen hit in parental HEK293 cells; membrane potential dye fluorescence (FDSS); measured after EC20 choline addition; shares compounds with CHT allo act; 62% of 2,500 active; ratio readout change at 10 µM, hits read low;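 active means duplicate-averaged ratio beyond 3 SD from buffer wells, up or down, though filed actives are nearly all decreases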
A number is an active result.

For Cc1cccc(C(=O)OC(C)C(=O)Nc2ccc(S(=O)(=O)Nc3ncccn3)cc2)c1C (configuration not stated) the results were ANO1 activ inactive.
Screening COc1ccccc1CNCC(=O)Nc1ccc(C#N)cc1 returned ANO1 activ inactive, TMEM16A inh inactive, CHT allo act inactive, Kir21 inh inactive, CHT inh inactive and Rce1 inhib inactive.
For COc1ccc(C2=NO[C@@](CC(=O)O)(C(=O)Nc3ccc4c(c3)OCCO4)C2)cc1 the results were ANO1 activ inactive, TMEM16A inh inactive, CHT allo act inactive, Kir21 inh inactive, CHT inh inactive and Rce1 inhib inactive.
Screening Nc1c2c(nc3ccn(Cc4ccccc4)c(=O)c13)CCC2 returned ANO1 activ inactive, TMEM16A inh inactive, CHT allo act 7, Kir21 inh inactive, CHT inh inactive, Rce1 inhib inactive, CHT activ conf 54 and HEK293 MP dye -50.
Screening Cn1nnc2cc(C(=O)Nc3cccnc3)ccc21 returned ANO1 activ inactive, TMEM16A inh inactive, CHT allo act 6.7, Kir21 inh inactive, CHT inh inactive, Rce1 inhib inactive, CHT activ conf 52 and HEK293 MP dye -34.
`O=C(/C=C/c1ccc(S(=O)(=O)N2CCOCC2)cc1)OCC(=O)c1ccc([N+](=O)[O-])cc1` gave ANO1 activ inactive, TMEM16A inh inactive, CHT allo act inactive, Kir21 inh inactive, CHT inh inactive and Rce1 inhib inactive.
`CCOC(=O)c1cn(CC)c2ccc(Br)cc2c1=O` gave ANO1 activ inactive, TMEM16A inh inactive, CHT allo act inactive, Kir21 inh inactive, CHT inh inactive, Rce1 inhib inactive, CHT activ conf 44 and HEK293 MP dye -36.
O=C(O)c1ccccc1C=NNc1ccccn1 was read as ANO1 activ inactive.
CCOc1ccc(C2CC(=O)NC2=O)cc1 (configuration not stated) was read as ANO1 activ inactive, TMEM16A inh inactive, CHT allo act inactive, Kir21 inh inactive, CHT inh inactive and Rce1 inhib inactive.
Screening COc1cc(SC)ccc1C(=O)OCC(=O)N1CCN(C(C)=O)CC1 returned ANO1 activ inactive, TMEM16A inh inactive, CHT allo act inactive, Kir21 inh inactive, CHT inh inactive and Rce1 inhib inactive.
COc1ccc2nc(NC3=NCCC3)sc2c1 was read as ANO1 activ inactive, TMEM16A inh inactive, CHT allo act 6.5, Kir21 inh inactive, CHT inh inactive, Rce1 inhib inactive, CHT activ conf 54 and HEK293 MP dye -45.
`CCNC(=O)/C(C#N)=C/c1c(N2CCN(C)CC2)nc2c(C)cccn2c1=O` gave ANO1 activ inactive, TMEM16A inh inactive, CHT allo act 6.3, Kir21 inh inactive, CHT inh inactive, Rce1 inhib inactive, CHT activ conf 49 and HEK293 MP dye -53.
CN1CCN(c2nc3c(c(=O)[nH]c(=O)n3C)n2CCSc2nnnn2-c2ccccc2)CC1 was read as ANO1 activ inactive, TMEM16A inh inactive, CHT allo act 8.2, Kir21 inh inactive, CHT inh inactive, Rce1 inhib inactive, CHT activ conf 59 and HEK293 MP dye -68.
Screening COC(=O)CCCC1=CC2=C(c3ccccc3)C(=O)C(C)(OC(=O)C3CCCC3)C(=O)C2=CN1Cc1ccco1 (configuration not stated) returned ANO1 activ inactive, TMEM16A inh inactive, CHT allo act 9.1, Kir21 inh inactive, CHT inh inactive, Rce1 inhib inactive, CHT activ conf 47 and HEK293 MP dye inactive.
For COc1ccc(-c2cn(-c3ccc(Cl)cc3)c3[n+]2CCCCC3)cc1 the results were ANO1 activ inactive, TMEM16A inh inactive, CHT allo act 7, Kir21 inh inactive, CHT inh inactive, Rce1 inhib inactive, CHT activ conf 51 and HEK293 MP dye -21.
Cc1cccc(NS(=O)(=O)c2ccc(C)c(C(=O)NCC(c3cccs3)N(C)C)c2)c1 (configuration not stated) was read as ANO1 activ inactive.
For CCN1/C(=C\c2ccc3cc(C)ccc3[n+]2CC)Sc2cc(C)c(C)cc21 the results were ANO1 activ inactive, Kir21 inh inactive and Rce1 inhib inactive.
Cc1cc(=O)n2c3ccccc3n(CC(O)CN3CCCCC3)c2c1C#N (configuration not stated) was read as ANO1 activ inactive, TMEM16A inh inactive, CHT allo act 7.3, Kir21 inh inactive, CHT inh inactive, Rce1 inhib inactive, CHT activ conf 27 and HEK293 MP dye -44.
Screening CCCCNc1c([N+](=O)[O-])c(=O)n(C)c2ccccc12 returned ANO1 activ inactive, TMEM16A inh inactive, CHT allo act inactive, Kir21 inh inactive and CHT inh inactive.
`C=C(C)CSc1nc2sc3c(c2c(=O)n1C1CCCCC1)CCN(C)C3` gave ANO1 activ inactive, TMEM16A inh inactive, CHT allo act 6.8, Kir21 inh inactive, CHT inh inactive, Rce1 inhib inactive, CHT activ conf 39 and HEK293 MP dye -48.
CCCCCC[N+](C)(C)CC/C=C1/c2ccccc2Sc2ccc(Cl)cc21 was read as ANO1 activ inactive, TMEM16A inh inactive, CHT allo act inactive, Kir21 inh inactive, CHT inh inactive, Rce1 inhib inactive, CHT activ conf 44 and HEK293 MP dye -27.
Screening CC(C)C(CCN1C(=O)c2ccccc2C1=O)c1ccco1 (configuration not stated) returned ANO1 activ inactive, TMEM16A inh inactive, CHT allo act inactive, Kir21 inh inactive, CHT inh inactive and Rce1 inhib inactive.
Screening CCOC(=O)C1(Cc2cccc(Cl)c2)CCCN(C(=O)c2c(CC)noc2C)C1 (configuration not stated) returned ANO1 activ inactive, TMEM16A inh inactive, CHT allo act inactive, Kir21 inh inactive, CHT inh inactive and Rce1 inhib inactive.
Screening COc1ccc(CNC(=O)CCNS(=O)(=O)c2cc(Br)cnc2N)cc1 returned ANO1 activ inactive, TMEM16A inh inactive, CHT allo act inactive, Kir21 inh inactive, CHT inh inactive and Rce1 inhib inactive.
Cc1ccc(S(=O)(=O)N2CCN(c3ncnc4scc(-c5ccc(F)cc5)c34)CC2)cc1 was read as ANO1 activ inactive, TMEM16A inh inactive, CHT allo act inactive, Kir21 inh inactive, CHT inh inactive and Rce1 inhib inactive.
`COc1ccc2c(CC(=O)NC(Cc3ccc(Cl)cc3)C(=O)O)cc(=O)oc2c1C` (configuration not stated) gave ANO1 activ inactive, TMEM16A inh inactive, CHT allo act inactive, Kir21 inh inactive, CHT inh inactive and Rce1 inhib inactive.
